Test results as given in PubChem BioAssay AID485346 (Sanford-Burnham Center for Chemical Genomics, 2010).
Screen size: about 330,000 compounds; about 10,000 (3%) were called active.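 How the source made its calls: active means inhibition of at least 50% at 8 µM in the primary screen; inactive means the rest.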 The sample as a whole holds a higher share of actives than the screen did.

Target: Protein Mdm4 (Homo sapiens) + E3 ubiquitin-protein ligase Mdm2 (Homo sapiens) (UniProt O15151+Q00987)
Test: inhibitors of human Mdm2-MdmX association, primary screen, cell-based, luminescence, split luciferase, SaOS-2, uHTS (AID 485346)
Conditions: SaOS-2 split-luciferase Mdm2/MdmX complementation, at 8 µM, active compounds read high

Chain of Protein Mdm4 (Homo sapiens) + E3 ubiquitin-protein ligase Mdm2 (Homo sapiens) (O15151 whole entry, looked up): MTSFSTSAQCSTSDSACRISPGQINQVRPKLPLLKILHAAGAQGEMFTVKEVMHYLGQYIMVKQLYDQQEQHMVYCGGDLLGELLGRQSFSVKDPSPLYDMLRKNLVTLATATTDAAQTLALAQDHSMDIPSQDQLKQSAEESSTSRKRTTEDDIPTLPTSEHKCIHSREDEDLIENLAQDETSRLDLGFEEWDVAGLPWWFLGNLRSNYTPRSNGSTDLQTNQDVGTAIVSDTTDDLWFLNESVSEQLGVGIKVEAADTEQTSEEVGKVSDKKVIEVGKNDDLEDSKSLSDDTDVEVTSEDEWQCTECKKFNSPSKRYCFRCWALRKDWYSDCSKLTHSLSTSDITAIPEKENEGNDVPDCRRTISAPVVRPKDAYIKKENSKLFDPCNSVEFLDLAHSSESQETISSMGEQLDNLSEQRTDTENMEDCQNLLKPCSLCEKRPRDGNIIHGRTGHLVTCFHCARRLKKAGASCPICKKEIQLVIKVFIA
Chain of Protein Mdm4 (Homo sapiens) + E3 ubiquitin-protein ligase Mdm2 (Homo sapiens) (Q00987 whole entry, looked up): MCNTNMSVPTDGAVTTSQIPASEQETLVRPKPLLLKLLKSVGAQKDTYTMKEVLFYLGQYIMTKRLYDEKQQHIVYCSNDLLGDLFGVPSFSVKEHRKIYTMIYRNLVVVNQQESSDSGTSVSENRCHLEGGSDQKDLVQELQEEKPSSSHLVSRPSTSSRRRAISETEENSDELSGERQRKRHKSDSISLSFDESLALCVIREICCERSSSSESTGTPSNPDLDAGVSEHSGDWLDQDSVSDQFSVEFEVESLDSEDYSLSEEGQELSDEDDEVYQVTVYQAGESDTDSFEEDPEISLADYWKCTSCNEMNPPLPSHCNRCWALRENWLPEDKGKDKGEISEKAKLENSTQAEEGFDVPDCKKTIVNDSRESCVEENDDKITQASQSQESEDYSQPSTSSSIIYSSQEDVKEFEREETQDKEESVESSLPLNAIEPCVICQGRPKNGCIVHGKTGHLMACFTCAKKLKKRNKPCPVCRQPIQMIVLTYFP

inhibition, inactive:
CSCC[C@H](NC(=O)NC1CCCC1)C(=O)O -12.4%
Cc1cccc(NC(=O)N2CCCCCC2)c1C 23.2%
Cc1cc(C(=O)N/N=C/c2ccccn2)c2ccccc2n1 -15.6%
COc1ccccc1NC(=O)c1cc(Cl)nc2ccccc12 -6.72%
Cc1nonc1OCCn1nnnc1N 6.95%
C=CCOc1ccc(C(=O)Nc2ccccc2C(=O)N2CCCC2)cc1 2.51%
COc1ccc(NC(=O)NN2CCN(C)CC2)c(OC)c1 0.742%
Cc1ccc(C)c(OCCC(=O)OCC(=O)NC(=O)NCc2ccccc2)c1 6.63%
COc1cc(C2CC(=O)Oc3cc(OC)c(OC)c(OC)c32)cc(OC)c1OC (configuration not stated) -1.07%
Cc1ccc(C(=O)NNC(=O)c2ccc3c(c2)OCCO3)cc1 -59.9%
Cc1ccc(S(=O)(=O)N2CC(O)C[C@H]2C(=O)OCC(=O)Nc2ccc(N3CCOCC3)cc2)cc1C (some centres not stated) 31.1%
CCOC(=O)c1c(C)oc2cc(Sc3ccccc3)c(O)c(O)c12 34.7%
COc1ccc(C(C(=O)NC2CCCC2)N(CCCO)C(=O)Cn2nnc(-c3ccc(C)o3)n2)cc1 (configuration not stated) -6.39%
COc1ccc(NC(=O)CN(C)CC(=O)Nc2cccc(C(F)(F)F)c2)cc1 14.9%
O=C1Nc2ccc([N+](=O)[O-])cc2C1=Nc1cccc(CO)c1 30.4%
COc1cccc(C(=O)Nc2nc3ccc(S(C)(=O)=O)cc3s2)c1 -20.5%
CCOC(=O)C1=C(C)N=C2c3ccccc3C(=O)C2C1c1ccc(Br)cc1 (configuration not stated) 24%
CCCCN(CC(=O)Nc1cccc(S(=O)(=O)N2CCCC2)c1)Cc1nc2ccccc2c(=O)[nH]1 15.4%
C=CCC(CC=C)(C(N)=O)c1ccccc1 11.4%
Cc1cc(C)nc(NC(=O)c2cccc([N+](=O)[O-])c2)c1 1.76%
Cc1nn(C)c(Cl)c1CN1CCC(n2nccc2NC(=O)C2CCCC2)CC1 12.6%
O=C(CNc1ccccc1N1CCCC1=O)Nc1cc(Cl)ccc1-n1cncn1 0.059%
Cc1ccc(Cn2c(=N)c(S(=O)(=O)c3ccc(C)cc3)cc3c(=O)n4ccccc4nc32)cc1 21.6%
Nc1nnc2c(C(F)(F)F)nc3ccccc3n12 -2.03%
COC(=O)[C@@H]1C[C@@]2(O)[C@@H](O)[C@@H](O)[C@@H](O)C[C@H]2N1Cc1ccc(C)s1 10.5%
OC(CNC1CCCC1)COc1ccc(F)cc1 (configuration not stated) 7.59%
Cc1nnc(NC(=O)c2ccc3nccnc3c2)s1 6.88%
Cc1ccc(C(C)C)cc1OCC(=O)Nc1ccccc1N1CCCC1 28.7%
COc1cc(OC)cc(C(=O)OCC(=O)Nc2sccc2C(N)=O)c1 -6.16%
CC(C)c1nc(CNC(=O)CC2C(=O)NCCN2Cc2ccoc2)cs1 (configuration not stated) 17%
O=S(=O)(Nc1nccs1)c1ccc2c(c1)OCCO2 12.5%
Cc1ccc(C(=O)NCC(=O)NCc2cc(=O)n(C)c(=O)n2C)cc1 -0.269%
Cc1ccc(S(=O)(=O)Oc2ccc(/C=N/NC(=O)c3ccncc3)cc2)cc1 16.6%
O=C(CSc1ncn[nH]1)N/N=C/c1ccc(F)cc1 1.12%
COc1ccc(COC(=O)NC(C(=O)O)c2ccccc2)cc1 (configuration not stated) 7.43%
COc1ccc(C2CC(c3ccc([N+](=O)[O-])cc3)=NN2C(C)=O)cc1 (configuration not stated) -14%
Cc1ccc(S(=O)(=O)N2CCC(N3CCCCCC3)CC2)cc1 1.35%
Cc1cc(NC(=O)COC(=O)/C=C/c2ccc(C)o2)no1 8.11%

inhibition, active:
Cc1cccc(Nc2nc3c(S(=O)(=O)c4ccccc4)nnn3c3ccccc23)c1C 77.7%
CC(=NCC1CCCO1)c1c(O)[nH]c(=O)[nH]c1=O (configuration not stated) 60.2%
COc1ccccc1C1C2=C(COC2=O)Nc2cc3c(cc21)OCO3 (configuration not stated) 64.9%
CC(=O)Nc1ccc(S(=O)(=O)Nc2ccc(N3CCCCC3)cc2)cc1 55%
Cc1cc(CNC(=O)c2cccc([N+](=O)[O-])c2)c2ccccc2n1 57.9%
CCCC(O)(CCC)C(=O)NN(C(=O)CCl)c1cccc(C)c1 94%
O=C(NCCN1CCOCC1)c1ccc(/C=C2\Sc3ccccc3N(Cc3ccc(F)cc3)C2=O)cc1 62.4%
O=C(Nc1cccc(-c2cccc(Cl)c2)c1)C1CCN(C2CCC2)CC1 63%
CN(C)CC(O)COc1ccc(C(C)(C)c2ccc(OCC(O)CN(C)C)cc2)cc1 (configuration not stated) 97.5%
